Source: the supplement of paper PMC6992640
Structures can show the parent of a compound that is named as a salt. ± gives the standard deviation of the averaged measurements.

Assays:
Assay in all cases: cell viability (% of vehicle); higher = less cytotoxic
Settings in all cases: 10 µM; 72 h
HCI01 = system: HCI01 (cells of a triple-negative basal-like breast cancer xenograft)
HCI03 = system: HCI03 (cells of an ER-positive luminal breast cancer xenograft)
HCI09 = system: HCI09 (cells of a triple-negative luminal androgen receptor type breast cancer xenograft)
HCI11 = system: HCI11 (cells of an ER-positive luminal breast cancer xenograft)
HCI13 = system: HCI13 (cells of an ER-positive luminal breast cancer xenograft)
HCI16 = system: HCI16 (cells of a triple-negative basal-like breast cancer xenograft)
UCD52 = system: UCD52 (cells of a triple-negative basal-like breast cancer xenograft)
WHIM2 = system: WHIM2 (cells of a triple-negative basal-like breast cancer xenograft)
WHIM30 = system: WHIM30 (cells of a triple-negative basal-like breast cancer xenograft)
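Note: PDX cells carrying CMV promoter-driven luciferase, viability read as total photon flux per second by IVIS imaging following D-luciferin, vehicle control 0.1% DMSO.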

Structure (SMILES)	cell viability (HCI01)	cell viability (HCI03)	cell viability (HCI09)	cell viability (HCI11)	cell viability (HCI13)	cell viability (HCI16)	cell viability (UCD52)	cell viability (WHIM2)	cell viability (WHIM30)
O.O=P1(N(CCCl)CCCl)NCCCO1 (centres undefined) [Cyclophosphamide monohydrate]	133 ± 17	147	90.3 ± 17	125	140 ± 5.4	125	98.5 ± 2.4	106 ± 2.2	130 ± 8.5
Cl.NCC(O)c1ccc(O)cc1 (racemic) [(+,-)-Octopamine HCl]	101 ± 10	119	93 ± 10	98.3	–	120	91.1 ± 16	87.9 ± 7.5	149.4 ± 0.28
CCC(COC(=O)c1cc(OC)c(OC)c(OC)c1)(c1ccccc1)N(C)C (centres undefined) [Trimebutine]	116 ± 6.9	109	103 ± 7.8	92.9	–	135	84.9 ± 15	96.2 ± 2.8	111.2 ± 0.53
Cc1cc(O)ccc1Cl [Chlorocresol]	114 ± 41	120	88.6 ± 17	85.9	77.6 ± 8.4	107	87.1 ± 2.5	98.6 ± 25	91.9 ± 1.3
CCCC1CC(=O)N(C(CC)C(N)=O)C1 (centres undefined) [Brivaracetam]	98 ± 7	163	97.1 ± 1.8	89.3	87.83 ± 0.76	101	106 ± 1.4	98.2 ± 12	128 ± 11
CCNCC.O=C(O)Cc1ccccc1Nc1c(Cl)cccc1Cl [Diclofenac Diethylamine]	91.7 ± 19	77.9	88.7 ± 1.8	83.1	70.4 ± 10	113	69 ± 2.6	108 ± 7.9	94.02 ± 0.47
N/C(N)=N\N.Cl [Aminoguanidine hydrochloride]	100 ± 16	105	95.2 ± 6.9	64	90 ± 2.4	118	99.6 ± 9.3	95.1 ± 21	53.4 ± 6.4
C=C1CC2C(CCC3(C)C(=O)CCC23)C2(C)C=CC(=O)C=C12 (centres undefined) [Exemestane]	166 ± 17	103	101 ± 14	124	150 ± 6.5	124	159 ± 17	128 ± 28	151 ± 15
CN1C(=O)CCS(=O)(=O)C1c1ccc(Cl)cc1 (centres undefined) [Chlormezanone]	90 ± 11	118	92.3 ± 7.5	105	71.1 ± 7.2	122	104 ± 10	113 ± 12	172.2 ± 0.74
Cn1c(COP(=O)(NCCBr)NCCBr)cnc1[N+](=O)[O-]	99.5 ± 14	100	123 ± 33	120	153.9 ± 0.46	44.9	81.4 ± 2.1	44.6 ± 2.6	107 ± 2.5
Cl.NCC1(CC(=O)O)CCCCC1 [Gabapentin HCl]	142 ± 42	121	94.2 ± 3.2	90.2	109 ± 14	120	80.45 ± 0.75	85.7 ± 7.6	115.5 ± 0.43
CCN(C)C(=O)Oc1cccc(C(C)N(C)C)c1 (centres undefined) [Rivastigmine]	107 ± 11	112	109 ± 4.2	106	98.3 ± 1.7	96.3	101 ± 7.6	103 ± 16	118 ± 9.7
Cc1cccc(C(C)c2cnc[nH]2)c1C (centres undefined) [Dexmedetomidine]	129 ± 5.7	106	90.4 ± 10	105	103 ± 16	148	92.7 ± 0.94	106 ± 9.5	120 ± 5.1
Cc1cccc(Cc2cnc[nH]2)c1C.Cl [Detomidine HCl]	118 ± 4	114	96.9 ± 30	97.2	79.4 ± 6.8	92	84.9 ± 4.3	85.5 ± 32	135 ± 3
C[N+]1(C)[C@@H]2C[C@@H](OC(=O)C(CO)c3ccccc3)C[C@H]1[C@@H]1O[C@@H]12.[Br-] (some centres undefined) [Methscopolamine]	106 ± 8.5	128	107 ± 9.7	93.2	–	97.9	80.6 ± 12	87.7 ± 8	138.9 ± 0.7
Cc1cccc(C(C)c2cnc[nH]2)c1C.Cl (centres undefined) [Dexmedetomidine HCl]	110 ± 1.2	103	91.2 ± 26	103	82.7 ± 11	89.9	86.7 ± 1.2	72.3 ± 17	112.3 ± 0.75
O=C(O)c1nn(Cc2ccc(Cl)cc2Cl)c2ccccc12 [Lonidamine]	88.9 ± 18	112	92.9 ± 6.3	82.9	85.1 ± 8.5	124	82.6 ± 1.7	80.2 ± 32	138.9 ± 1.1
C#CC1(O)C=CC2C3CCC4=CC(=O)CCC4C3CCC21CC (centres undefined) [Gestodene]	–	149	97.4 ± 20	122	179 ± 25	184	143.1 ± 1.4	106 ± 5	–
CCC1(c2cccc(O)c2)CCCCN(C)C1.Cl (centres undefined) [Meptazinol HCl]	69.9 ± 42	141	98.1 ± 10	94	111 ± 5	112	85.7 ± 6	91.8 ± 33	181.3 ± 0.74
CC(=Cc1csc(C)n1)C1CC2OC2(C)CCCC(C)C(O)C(C)C(=O)C(C)(C)C(O)CC(=O)O1 (centres undefined) [Epothilone B (EPO906, Patupilone)]	154 ± 16	119	91.4 ± 4.8	99.2	111 ± 2.6	–	78.2 ± 9.1	75.9 ± 13	137 ± 13
Cc1c(N)nc(C(CC(N)=O)NCC(N)C(N)=O)nc1C(=O)NC(C(=O)NC(C)C(O)C(C)C(=O)NC(C(=O)NCCc1nc(-c2nc(C(=O)NCCC[S+](C)C)cs2)cs1)C(C)O)C(O[C@@H]1O[C@@H](CO)[C@@H](O)[C@H](O)[C@@H]1O[C@H]1O[C@H](CO)[C@@H](O)[C@H](OC(N)=O)[C@@H]1O)c1cnc[nH]1 (some centres undefined) [Bleomycin Sulfate]	117 ± 3.2	–	61.2 ± 15	106	39.2 ± 24	83.4	109 ± 6.6	77 ± 1.2	100 ± 27
Cc1cccc(C)c1NC1=NCCCS1.Cl [Xylazine HCl]	159 ± 36	120	110 ± 12	115	105 ± 6.4	124	92.3 ± 11	120 ± 7	127 ± 8
Cc1ccc(-n2nccn2)c(C(=O)N2CCN(c3nc4cc(Cl)ccc4o3)CCC2C)c1 (centres undefined)	136 ± 9.6	88	39.5 ± 27	93.5	101 ± 34	101	91.9 ± 10	118 ± 22	136 ± 3.4
C=CCC1(O)CCC2C3CCC4=CC(=O)CCC4=C3C=CC21C (centres undefined) [Altrenogest]	172 ± 56	125	65.5 ± 13	78.7	137 ± 7.6	150	83.1 ± 6.5	107 ± 12	141 ± 8.9
O=c1[nH]c2ccccc2n1CCCN1CCC(n2c(=O)[nH]c3cc(Cl)ccc32)CC1 [Domperidone]	195 ± 80	103	113 ± 65	84.9	–	–	128 ± 5.5	83.8 ± 4.6	176 ± 9.8
CC(C)CC(CN)CC(=O)O (centres undefined) [Pregabalin]	97.8 ± 10	104	90.8 ± 9	95.6	138 ± 18	70.8	78.2 ± 7.7	81.4 ± 9.4	111 ± 21
NCC1(CC(=O)O)CCCCC1 [Gabapentin]	96.8 ± 7.7	119	97.8 ± 9.5	104	88.1 ± 2.5	76	77.8 ± 0.82	88.1 ± 8.3	76.9 ± 11
